Bioassay records as filed in PubChem BioAssay.
Compounds with a hit are over-represented: about 2.1% of the library has one in this group of screens.
aSyn yeast inh = inhibitors of alpha-synuclein toxicity in yeast; Yeast expressing alpha-synuclein, growth rescue, BacTiter-Glo, 24 h; Potency, µM (series often up to 46.1 µM), for inactives: at the highest dose growth rescue (activation), usual class: activators; hit rate 0.14% among 370,000; AID 652106; note: % of control where 0% means no effect; nearly all actives have a fitted effect of over 65% in size
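Galactose-induced alpha-syn yeast (OD600=0.02, raffinose-pregrown) + pinned cpd, 24 hr, 30 deg C; growth by BacTiter-Glo luminescence. Growth restoration scores as activation.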
TDP43 rescue = rescues yeast growth from TDP-43 toxicity; TDP-43 expressing yeast growth rescue, BacTiter-Glo, 24 h; Potency, µM (doses to about 46.1 µM), inactives show at the highest dose growth rescue (activation), most hits filed as activators; hit rate 1.8% among 410,000; note: % of control where 0% means no effect; nearly all actives have a fitted effect of over 50% in size
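Galactose-induced TDP-43 yeast, OD600=0.02, compound pinned; 24 hr, 30 deg C; BacTiter-Glo luminescence for growth. Inhibitors of TDP-43 toxicity read as activators.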
FUS yeast rescue = rescues growth of FUS-expressing yeast; S. cerevisiae FUS-expressing, growth rescue, OD600, 24 h; Potency, µM (highest dose often 76.6 µM), usual class: activators; hit rate 0.24% among 390,000; AID 1347120;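 note: plate controls were DMSO vehicle for no effect and reference control for full effect; nearly all actives have a fitted effect of over 55% in size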
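Quantitative HTS measuring growth restoration of FUS-toxic yeast. Galactose-induced cells (OD 0.005) were exposed 24hr at 30C to compounds at several concentrations, then absorbance at 600 nm was recorded.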
Abeta rescue = compounds reversing amyloid beta toxicity in yeast; Potency, µM (doses to about 46.1 µM), usual class: activators; hit rate 0.063% among 410,000; AID 1347071; yeast expressing A-beta42, growth rescue, OD600, 48 h; response scale: 0% DMSO, 100% iron-clioquinol control; note: nearly all actives have a fitted effect of over 55% in size
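Growth rescue measured by 600 nm absorbance after 48 h yeast culture at 30 C with compound. Values normalized between DMSO and an equimolar ferric chloride plus clioquinol control.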
TSG101-PTAP inh = blocks PTAP/TSG101 interaction to inhibit HIV-1 budding. Q99816. Fluorescence polarization, FITC-PTAP peptide / Tsg101 binding. Potency, µM (series often up to 115 µM), inactives show at the highest dose activity change, negative = inhibition, hits mostly inhibitors. 340,000 tested, under 10 active. AID 493005; active = well fitted inhibition curve with a large enough effect in the main read-out, with a control signal flat, not every such curve was filed as active; inconclusive = small, poorly fitted or top-dose-only effect, or effect the other way, or a change in a side signal; inactive = no such curve, though single readings can be large or run the other way; note: % of control where 0% means no effect
Target sequence (Q99816 whole entry, looked up): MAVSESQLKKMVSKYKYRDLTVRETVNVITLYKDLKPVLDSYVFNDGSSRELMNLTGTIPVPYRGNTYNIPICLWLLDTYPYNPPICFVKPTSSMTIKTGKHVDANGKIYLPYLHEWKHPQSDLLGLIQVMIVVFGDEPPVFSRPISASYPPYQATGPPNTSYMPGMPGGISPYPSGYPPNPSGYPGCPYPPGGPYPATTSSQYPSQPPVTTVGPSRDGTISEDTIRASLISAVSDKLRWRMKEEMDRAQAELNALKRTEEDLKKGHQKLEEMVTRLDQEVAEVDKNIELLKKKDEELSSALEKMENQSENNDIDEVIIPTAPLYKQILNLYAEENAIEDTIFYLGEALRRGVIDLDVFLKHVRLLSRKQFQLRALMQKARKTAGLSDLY
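Fluorescence polarization binding of Tsg101 binding domain (10 uM final) to FITC-labeled PTAP peptide (50 nM final) in HEPES pH 7.5 buffer with NaCl, Tween 20, EDTA, TCEP. Compounds added before peptide; binding 20 min at RT.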
Active calls of the source: *; i = inactive; ? = inconclusive; nt = not tested or not shown; [ ] = another dose, or the depositor's remark. Unless noted, calls come from the whole dose curve; as a rule, active = well fitted curve in the direction sought with a large enough effect; inconclusive = small, poorly fitted or top-dose-only effect, or another doubt; inactive = no such curve, though single readings can be large; an effect the other way counts as inactive or inconclusive. Potency is the fitted concentration of half-maximal effect.

SMILES	aSyn yeast inh	TDP43 rescue	FUS yeast rescue	Abeta rescue	TSG101-PTAP inh
Cc1c(Cl)ccc2sc(N3CCN(C(=O)C4CC4)CC3)nc12	nt	32µM*	?	i	nt
O=Cc1ccc(/C=C2\C=Cc3ccccc32)cc1	-1%	nt	nt	nt	nt
Cc1nc(N2CCC(C)CC2)c2c(C)c(C(=O)Nc3ccc(C(F)(F)F)cc3)sc2n1	13%	?	i	i	-4%
O=C(NCCc1csc(-c2ccc(F)cc2)n1)c1cccc(F)c1	nt	16µM*	i	i	nt
Cc1ccc(CNC(=O)CCS(=O)(=O)c2cc(Br)cc3c2N(C(=O)C2CC2)CC3)cc1	nt	11%	?	i	nt
O=C(COc1ccccc1Cl)Nc1ccc(Cl)c(-c2nc3ccccc3o2)c1	nt	15%	i	i	nt
CCCCN(C)C(=O)c1sc(=O)n(Cc2cc(Cl)ccc2OC)c1C	10%	?	i	i	nt
N/C(Cc1ccc(Cl)cc1Cl)=N\OC(=O)Cc1ccccc1	-69%	?	nt	i	1%
CC(C)Cn1c(CN2CCN(c3cccc(Cl)c3)CC2)nc2c1c(=O)[nH]c(=O)n2C	nt	-19%	i	i	nt
C=CCNC1=C(Cl)C(=O)N(c2cccc(Cl)c2Cl)C1=O	20%	16µM*	i	i[9.22 µM]	-3%
CC(C)(C)NC(=O)[C@]1(C)CCC[C@@]2(C)C3CC[C@@]4(C)C[C@]3(CCC21)CC4=O (some centres not stated)	-6%	-8%	i	i	-6%
CCOc1cc(C2NN=C(c3ccccc3)S2)ccc1OCc1ccc(F)cc1 (configuration not stated)	-5%	14µM*	i	i	-1%
C(=Nc1cccnc1)c1ccc2ccccc2n1	1%	nt	nt	nt	nt
CC(=O)Nc1cccc(-c2csc(Nc3ccc(Cl)cn3)n2)c1	3%	22µM*	i	i	0%
CC(C)C1C(=O)N(Cc2cn(CCC3OCCO3)nn2)CCS(=O)(=O)N1Cc1ccc(-c2ccccc2Cl)cc1 (configuration not stated)	?	35µM*	?	i	nt
Cc1nn(CCCC(=O)NCc2cccc(Cl)c2)c(=O)c2c1sc1ccccc12	nt	24%	i	i	nt
Cc1ccc(C2=NOC(=O)/C2=C\c2ccccc2)cc1	13%	25µM*	i	?	0%
S=C1NC(c2ccccc2)=NCN1c1ccccc1	0%	13µM*	i	i	-3%
Cc1ccc(CNC(=O)Cc2c(C)c3c(cc(C)c4c(C)coc43)oc2=O)cc1	nt	1%	i	i	nt
COc1cc(OC)cc(-c2sc3ccc(OC)cc3c2C#CC(C)(C)O)c1	2%	11µM*	?	i	-3%
CCc1ccc(C2=CC(c3cccc(C)c3)n3c(nc4ccccc43)N2)cc1 (configuration not stated)	nt	13µM*	i	i	nt
COc1ccc(-c2nnc(NC(=O)c3ccccc3C)o2)cc1	?	?	i	i	-6%
CSc1c(-c2ccccn2)c(N)nn1C(=O)C1CCC1	-13%	11µM*	i	i	0%
COc1ccc(NC(=O)CCn2nc(-c3ccccc3OC)c3c(C)cc(C)nc32)cc1	nt	14µM*	i	i	nt
CC(=O)Nc1cccc(-c2ccnc3c2CC(C)(C(=O)NCC2CC2)O3)c1 (configuration not stated)	-7%	10%	i	i	nt
SMILES	aSyn yeast inh	TDP43 rescue	FUS yeast rescue	Abeta rescue	TSG101-PTAP inh
O=C(CSc1nc2ccccc2o1)Nc1ccccc1N1CCOCC1	16%	14%	i	i	-3%
Clc1cccc(CNc2ccn3nc(-c4cccc(Cl)c4)cc3n2)c1	25%	11µM*	i	?	nt
CC(=O)Oc1ccc(-c2csc(Nc3ccccn3)n2)cc1	-30%	13µM*	i	i	nt
COCC(=O)N[C@H]1C[C@@H]2O[C@H](CO)CC[C@@H]2O[C@@H]1CCc1ccc(-c2ccccc2)cc1	nt	nt	i	nt	nt
CCCNC(=O)C1(C)CCN(CCOc2ccc(Cl)cc2)C1 (configuration not stated)	13%	-7%	i	i	nt
COc1ccc(/C=N/NC(=O)C[n+]2ccccc2)c(OC)c1OC	22µM*	17%	i	i	0%
COc1ccc(NC(=O)Cn2c(=O)n(CCCC(=O)NCCc3ccc(C)cc3)c(=O)c3ccccc32)cc1Cl	nt	15%	i	i	nt
CCCCCCCCN1C(=O)[C@H](CC(=O)N2CCN(C(=O)c3ccco3)CC2)C[C@@]2(C(=O)OC)CCCCC=C12	11%	14µM*	?	i	nt
O=C(/C=C\c1ccccc1OC(=O)c1ccccc1F)c1cc2ccccc2o1	17%	13µM*	i	i	-2%
